Compound activity from PubChem BioAssay.
FBW7 activator – FBW7 E3 ligase activators, primary screen, biochemical, AlphaScreen, human; normalized activity (activation), % at 26.1 µM; 650,000 tested, 0.13% active; AID 1259310, 2017; AlphaScreen FBW7–phospho-cyclin E peptide binding, activator screen; F-box/WD repeat-containing protein 7 (Homo sapiens), Q969H0; in the data active = normalized activity above about 1.9%;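 note: purified mutant Fbw7 with reduced substrate affinity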
Target sequence (Q969H0 whole entry, looked up): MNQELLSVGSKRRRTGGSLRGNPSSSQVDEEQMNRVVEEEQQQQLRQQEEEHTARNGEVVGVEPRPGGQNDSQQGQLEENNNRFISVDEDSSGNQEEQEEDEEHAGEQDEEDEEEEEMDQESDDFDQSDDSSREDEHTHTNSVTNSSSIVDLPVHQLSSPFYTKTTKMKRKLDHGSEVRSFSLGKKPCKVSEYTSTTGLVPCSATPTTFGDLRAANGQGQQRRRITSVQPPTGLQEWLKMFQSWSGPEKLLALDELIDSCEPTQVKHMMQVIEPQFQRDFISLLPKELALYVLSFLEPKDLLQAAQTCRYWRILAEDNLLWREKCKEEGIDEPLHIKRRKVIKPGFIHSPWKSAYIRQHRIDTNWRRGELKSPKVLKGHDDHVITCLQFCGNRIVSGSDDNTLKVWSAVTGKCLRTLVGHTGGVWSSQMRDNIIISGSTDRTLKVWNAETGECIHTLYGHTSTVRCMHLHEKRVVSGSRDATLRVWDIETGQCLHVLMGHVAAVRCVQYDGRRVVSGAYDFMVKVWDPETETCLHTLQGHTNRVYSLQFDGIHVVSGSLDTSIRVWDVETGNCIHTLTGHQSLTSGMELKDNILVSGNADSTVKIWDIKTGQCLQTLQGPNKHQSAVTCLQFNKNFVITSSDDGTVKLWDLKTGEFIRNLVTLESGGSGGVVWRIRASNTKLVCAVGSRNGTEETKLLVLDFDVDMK
TEAD-YAP block – TEAD-YAP interaction inhibition, primary screen, TEAD-YAP interaction inhibitor project, luminescence, HEK-TIYL cells | AID 1259422, 2018 | 640,000 tested, 1.4% active | inhibition, % at 9.12 µM | TEAD-Gal4/YAP UAS-luciferase luminescence; in the data active = inhibition above about 32%;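 note: 0% = median of test compound wells and 100% = reference inhibitor wells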
GPR151 ag – activators of human GPR151, primary screen, cell-based, PathHunter beta-arrestin, luminescence; PathHunter beta-arrestin GPR151 cells; G-protein coupled receptor 151 (Homo sapiens), Q8TDV0; AID 1508602, 2020; activation, % at 11.2 µM; 650,000 tested, 1% active; in the data active = activation above about 4.9%;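 note: 0% = median of compound wells and 100% = cells with positive control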
MITF inh – MITF inhibitors, primary screen, biochemical, AlphaScreen, human | AlphaScreen MITF homodimerization, bead proximity signal | Microphthalmia-associated transcription factor (Homo sapiens), O75030 | inhibition, % at 2.6 µM | 650,000 tested, 0.91% active; in the data active = inhibition above about 50%;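 note: 0% = vehicle wells with protein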
* marks the source's active call; other numbers are inactive results. Compounds with a hit are over-represented: about 3.5% of the library has one in this group of screens.

SMILES | FBW7 activator | TEAD-YAP block | GPR151 ag | MITF inh
COc1ccc(CC(=O)Nc2cccc(-c3nc4ncccc4o3)c2)cc1OC | 0 | 71* | 1 | 1
O=C(CC(=O)c1ccccc1)CC(=O)c1ccccc1 | 0 | -10 | -1 | 17
COc1cccc(-c2nnc3n2N=C(c2ccc(Br)cc2)CS3)c1 | 0 | 0 | 1 | 0
Cc1cc(C)c(S(=O)(=O)Nc2ccc(N3CCCCS3(=O)=O)cc2)c(C)c1 | 0 | 1 | 1 | -4
CCCOc1ccc(C2C(C(=O)OCC)=CN(C)C=C2C(=O)OCC)cc1 | 0 | 3 | 0 | -8
COc1ccccc1OCc1cc(C(=O)N2CCN(Cc3cccc(F)c3)CC2)no1 | 0 | -53 | -1 | -2
CCOc1ccc(-c2nc(-c3ccccc3Cl)no2)cc1 | 0 | -19 | -2 | 2
CCOC(=O)C1=C(C)N=c2s/c(=C\c3ccc(C(C)C)cc3)c(=O)n2C1c1ccc(C(C)C)cc1 (configuration not stated) | 0 | 10 | 0 | 5
CCOc1ccc(C(=O)N2CCCC(c3ncncc3-c3ccncc3)C2)o1 (configuration not stated) | 0 | 3 | 3 | 10
CCOc1ccc(C(=O)COC(=O)c2ccccc2[N+](=O)[O-])cc1 | 1 | -1 | -1 | 5
C=CCNS(=O)(=O)c1cc(C(=O)Nc2ccc(Oc3ccccc3)cc2)ccc1F | 0 | 67* | 0 | 18
O=C(Nc1nc2c(s1)CCCC2)c1cc(F)c(F)c(F)c1F | 0 | 48* | 3 | 1
CC(C)OCCNC(=O)c1cc(COc2ccc3ncccc3c2)on1 | 0 | 22 | 1 | -10
CN(C)/N=C/c1ccc(OC(=O)c2ccccn2)cc1 | 0 | -5 | -2 | 43
Nc1ccc(NC(=S)NC2CCCCC2)cc1[N+](=O)[O-] | -1 | -26 | 1 | 11
CCCCOc1ccccc1C1CC(=O)Nc2cc(C)c(C)cc21 (configuration not stated) | 0 | 4 | 1 | 12
Nc1nc(Nc2ccc(N3CCOCC3)cc2)cc(Nc2nccc3ccccc23)n1 | 0 | 40* | 1 | 17
COC(=O)c1ccc(OCCN2CCOCC2)cc1 | 0 | -20 | 2 | -5
CC(C)(C)P(=Nc1cc([N+](=O)[O-])cc([N+](=O)[O-])c1)(N1CCOCC1)N1CCOCC1 | 0 | 6 | 2 | 3
Cc1cc(=O)[nH]c2nnc(SCC(=O)N3CCc4ccccc43)n12 | 1 | 10 | -1 | 13
O=C(NCCc1ccccc1)c1ccc(OC2CCN(C(=O)c3ccco3)CC2)cc1 | 0 | 83* | -1 | -13
CCN(CC)c1ccc2c(c1)OC(N)=C(C#N)C2c1cccs1 (configuration not stated) | 0 | 53* | -1 | -3
COc1cc(OC)cc(C(=O)NC(=S)Nc2ccccc2[N+](=O)[O-])c1 | 1 | 10 | -2 | 17
Cc1ccc(NC(=O)c2sc3nc4c(cc3c2N)C(=O)CCC4)cc1C | 0 | 65* | 1 | 1
CCOC(=O)C1=CN(Cc2ccc(OC)cc2)C=C(C(=O)OCC)C1c1ccccc1OCc1ccccc1 | 2.2* | 8 | 0 | -20
SMILES | FBW7 activator | TEAD-YAP block | GPR151 ag | MITF inh
Cc1ccc(/C=N/NC(=O)COc2ccccc2C)cc1 | 0 | 50* | -1 | -3
COC(=O)c1ccc2c(c1)C(=O)/C(=C/c1cccc(O)c1)O2 | 0 | 42* | -2 | 13
COc1cc(/C=C2/SC(=Nc3ccc(O)cc3)NC2=O)ccc1O | 0 | 49* | 1 | 10
Cc1cc(CN2C(=O)C(C)Oc3ccccc32)no1 (configuration not stated) | 0 | -3 | 1 | -16
COCCOC(=O)C1=C(C)NC2=C(C(=O)CC(c3ccc(OC)c(OC)c3)C2)C1c1cccc(C)c1 (configuration not stated) | 0 | 43* | 1 | 4
CCC(=O)Nc1ccc(Oc2ccc3c(c2)C(=O)NC3=O)cc1 | 0 | -2 | 1 | -13
COc1cccc(C2C(C(N)=O)=C(C)Nc3nc(SCc4ccccc4Cl)nn32)c1 (configuration not stated) | 0 | 4 | 0 | 20
Nc1[nH]ncc1-c1ccc(NC(=O)C2COc3ccc(F)cc3C2)cc1 (configuration not stated) | 0 | 47* | -1 | 3
COc1ccc2nc(NC(=O)c3cc([N+](=O)[O-])ccc3Cl)sc2c1 | 0 | 33* | -1 | -2
COc1ccc(-c2cccc(C(=O)NCc3nc4ccccc4[nH]3)c2)cc1 | 0 | -12 | 0 | 7
O=C(Cc1ccc(F)cc1)NCC1(c2cccs2)CCOCC1 | 1 | 13 | 1 | 14
Nc1c(C(=O)Nc2nccs2)sc2nc3c(cc12)CCCC3 | 0 | 77* | -1 | -19
CC1=C(C(=O)OCC(C)C)C(c2ccc(O)c([N+](=O)[O-])c2)NC(=O)N1 (configuration not stated) | 0 | 15 | -1 | 20
CN1CCN(C(c2ccncc2)c2ccc3cccnc3c2O)CC1 (configuration not stated) | 0 | 18 | 2 | 70*
COc1ccc(NC(=O)CCS(=O)(=O)Cc2ccccc2)c([N+](=O)[O-])c1 | 0 | 58* | 0 | -7
COc1cc(NS(=O)(=O)c2ccc(-c3cc(C)no3)cc2)cc(OC)c1 | 0 | 61* | 1 | -1
Cc1cc(N2CCN(c3ccccc3)CC2)nc(NCc2ccccc2)n1 | 0 | 12 | 0 | 3
COc1ccc(C(=O)Nc2ccc(NC(=O)c3ccco3)c(Cl)c2)cc1Br | 0 | 2 | 2 | 6
CCc1ccc(S(=O)(=O)Nc2cc3c(C(C)=O)c(C)oc3c3ccccc23)cc1 | 1 | 56* | 1 | 7
Cc1cc2c(NC3CCCN(C(=O)C(O)c4ccc(Cl)cc4)C3)cccc2nn1 (configuration not stated) | -2 | 6 | 0 | 56*
O=C1C=CC(=O)N1CCCCCCN1C(=O)C=CC1=O | 0 | 41* | -2 | 2
CCOC(=O)CNC(=O)CSc1nc2sc3c(c2c(=O)[nH]1)CCC(C)C3 (configuration not stated) | 0 | 89* | -2 | -1
CCOC(=O)c1c(/N=C/c2cccc(OC)c2O)sc2c1CCN(C)C2 | 2.6* | -6 | 0 | 21
O=C(CCC1CCCCC1)Nc1c2c(nn1-c1cccc(Cl)c1)CS(=O)(=O)C2 | 0 | -9 | 2 | -8
COC(=O)CCCNc1nncc(-c2ccc3c(c2)OCO3)n1 | 0 | 35* | 1 | 2
Cc1cccc(NC(=O)c2sc3nc(C)nc(N4CCOCC4)c3c2C)c1 | 0 | -9 | 1 | 9
COc1ccc(-c2cn3cc(C)ccc3n2)cc1 | 0 | 82* | -8 | -3
